Hits are enriched below; roughly 12% of the tested compounds scored in any of these assays.
TDP1 inh – qHTS Assay for Inhibitors of Tyrosyl-DNA Phosphodiesterase (TDP1) | AID 485290, 2010 | hit rate 0.28% among 350,000 | recombinant TDP1, AlphaScreen DNA substrate cleavage | Potency, µM (doses to about 130 µM), without a hit: at the highest dose activity change, negative = inhibition, actives largely listed as inhibitors; note: % is set by controls: 0 for no effect and ±100 for the full control effect; nearly all actives have a fitted effect of over 40% in size
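Recombinant human Tdp1 (E. coli-expressed, 1 nM final) preincubated with compounds 15 min at room temperature, then 5'-biotin/3'-phosphotyrosine-FITC DNA substrate (15 nM final) added for 5 min. AlphaScreen beads (10 ug/ml final) added 10 min; cleavage lowers signal.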
BAZ2B block – qHTS Assay for Inhibitors of BAZ2B; Potency, µM (top dose mostly 114 µM), inactives show at the top dose activity change, negative = inhibition, actives largely listed as inhibitors; AlphaScreen BAZ2B-H3K14Ac peptide displacement; hit rate 4.4% among 360,000; Bromodomain adjacent to zinc finger domain protein 2B (Homo sapiens), Q9UIF8; note: % is set by controls: 0 for no effect and ±100 for the full control effect; nearly all actives have a fitted effect of over 60% in size
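Multi-concentration screen (max 110 uM) measuring displacement of acetylated histone H3 peptide from BAZ2B by AlphaScreen, using 50 nM protein, 50 nM peptide and 10 ug/mL streptavidin donor plus Ni-chelate acceptor beads.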
HP1b chromo inh – HTS for Inhibitors of HP1-beta Chromodomain Interactions with Methylated Histone Tails; Potency, µM (titrated, usually from 114 µM), for the others: at the top dose activity change, negative = inhibition, hits mostly inhibitors; AID 540317, 2011; hit rate 0.56% among 390,000; AlphaScreen HP1-beta / biotin-H3K9me3 peptide binding; note: nearly all actives have a fitted effect of over 70% in size
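Compound inhibition of the preformed complex between 50 nM HP1-beta and 50 nM biotinylated H3K9me3 peptide was read by AlphaScreen. Buffer was PBS pH 7.4 with 0.01% Tween-20. Incubations ran 30 min at room temperature, with 10 ug/mL donor/acceptor beads.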
JMJD2A Tudor – qHTS Assay for Inhibitors of JMJD2A-Tudor Domain; Lysine-specific demethylase 4A (Homo sapiens), O75164; AlphaScreen JMJD2A-Tudor / H3K4me3 peptide binding; Potency, µM (series often up to 114 µM), inactives show top-dose activity change, negative = inhibition, actives largely listed as inhibitors; hit rate 4.4% among 390,000; AID 504339, 2011; note: % is set by controls: 0 for no effect and ±100 for the full control effect; nearly all actives have a fitted effect of over 50% in size
Sfp PPTase inh – qHTS Assay for Inhibitors of Bacillus subtilis Sfp phosphopantetheinyl transferase (PPTase) | Potency, µM, for inactives: largest response in the series, negative = inhibition, actives largely listed as inhibitors | AID 1490, 2009 | Biochemical Sfp PPTase activity, qHTS | hit rate 3.5% among 310,000;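 note: the enzyme is Sfp with the accession as filed and its product quenches rhodamine fluorescence; 0% = enzyme reaction without inhibitor and -100% = no enzyme wells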
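Step 1, compound plus 15 nM Sfp-PPTase, 15 min, room temperature. Step 2, add rhodamine-CoA (5 uM) and BHQ-2-YbbR (12.5 uM). Step 3, read 525/598 nm fluorescence at 0 and 30 min.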
G9a block – qHTS Assay for Inhibitors of Histone Lysine Methyltransferase G9a; G9a H3K9 monomethylation, AlphaScreen, 2 h; hit rate 8.8% among 350,000; Potency, µM (series often up to 102 µM), for the others: top-dose activity, negative = inhibition, usual class: inhibitors; Histone-lysine N-methyltransferase EHMT2 (Homo sapiens), Q96KQ7; AID 504332, 2011; note: % is set by controls: 0 for no effect and ±100 for the full control effect; nearly all actives have a fitted effect of over 75% in size
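Chemiluminescent proximity detection of H3K9 monomethylation, read after 10 min bead incubation in the dark. Reaction: 20 nM G9a, 500 nM biotin-H3K9 peptide, 20 uM SAM cofactor, 2 h, room temperature, following 15 min enzyme-compound preincubation.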
The depositor's hits bear a star; ? = inconclusive; . = no result shown; [ ] = dose if it differs, or a comment. Calls come from the whole dose curve; as a rule, active = well fitted curve in the direction sought with a large enough effect; inconclusive = small, poorly fitted or top-dose-only effect, or another doubt; inactive = no such curve, though single readings can be large; an effect the other way counts as inactive or inconclusive. Potency is the fitted concentration of half-maximal effect.

SMILES	TDP1 inh	BAZ2B block	HP1b chromo inh	JMJD2A Tudor	Sfp PPTase inh	G9a block
Fc1ccc(CN2CCN(c3ncccn3)CC2)cc1	-2.2%	?	?	10µM*	-14.3%	10µM*
C=CC[C@H]1CC(Cc2ccccc2)=C[C@H](CC=C)N1	4.3%	-5.1%	?	?	13.4%	44.7µM*
CC1C(=O)Nc2ccc(S(=O)(=O)Nc3ccccc3Br)cc2NC1=O (stereo not given)	11.4%	?	35.6%	?	14.6%	-44.4%
O=c1c2ccccc2n2c(=S)[nH]nc2n1-c1ccccc1	3.7%	?	?	3.16µM*	44.7µM*	5.01µM*
CN(C)NC(=S)NC(=O)C12CC3CC(CC(C3)C1)C2	4.2%	?	10.0%	?	?	-41.8%
COc1ccc(NC(=S)NC(=O)c2ccc3c(c2)OCCO3)cc1	4.3%	.	?	?	.	.
COc1ccc(N2CCN(C(c3ccco3)c3sc4nc(C)nn4c3O)CC2)cc1 (stereo not given)	0.0%	?	1.6%	-25.2%	-9.9%	44.7µM*
O=C(c1ccc(-c2ccccc2Cl)o1)N1CCN(c2ccccc2O)CC1	-10.1%	?	-17.0%	?	.	17.8µM*
COc1cccc(C2C(C(=O)c3cc4ccccc4o3)=C(O)C(=O)N2CCN(C)C)c1OC (stereo not given)	.	.	36.8%	17.1%[11.4 µM]	.	.
COc1ccc(-c2ccc(NS(=O)(=O)c3cc(C)c(C)cc3C)cc2)nn1	5.3%	-15.7%	15.8%[57 µM]	-24.0%	.	-25.0%[59 µM]
CCOc1ccccc1NC(=O)Cn1c(=O)n(Cc2ccccc2)c(=O)c2c1c1cc(C)ccc1n2C	0.0%	-7.0%	28.8%	-2.1%	.	-9.0%[59 µM]
CCN(CC)CCN1C(=O)C(=O)/C(=C(/O)c2c(C)[nH]c(C(=O)OC)c2C)C1c1ccco1 (stereo not given)	-4.9%	-36.5%	14.3%	?	9.0%	?
COc1ccc(C2C(C(=O)O)c3ccccc3C(=O)N2C)cc1Br (stereo not given)	-3.3%	-29.1%	64.2%	-9.3%	3.9%	3.98µM*
Cc1ccc(C)c(SCC(=O)Nc2ccc(S(=O)(=O)Nc3ncccn3)cc2)c1	-8.6%	-35.3%	-12.8%	-27.6%	11.9%	3.8%
O=C(Nc1cc2c(cc1C(=O)c1cccc(Br)c1)OCCO2)c1ccccc1F	4.5%	-27.4%	-5.4%	?	.	-1.5%[59 µM]
CC(C)(C)NC(=S)NC(=O)C12CC3CCC(CC(C3)C1)C2	5.6%	-38.4%	-15.2%	89.1µM*	11.3%	-8.6%[59 µM]
Cc1cc(=O)[nH]c(N/N=C/c2ccc(N(C)C)cc2)n1	6.0%	-18.9%	-7.9%	25.1µM*	?	-0.6%
CN1CC(=O)Nc2cc(C(=O)O)ccc21	7.8%	3.1%	18.1%	-14.1%	.	?
O=S(=O)(Nc1ccc2c(c1)OCCO2)c1c(F)cccc1F	9.9%	-8.2%	19.3%	-12.2%	-4.2%	39.8µM*
CC(C)NCCOc1cccc(Br)c1	-6.6%	?	10.8%	4.0%	1.6%	50.1µM*
Cc1oc(-c2ccc3c(c2)OCCO3)cc1C(=O)NCC(=O)O	-5.6%	7.0%	-9.0%	?	-20.0%	.
CCCCn1nc(C(=O)Nc2ccccc2N2CCCC2)c2ccccc2c1=O	9.0%	?	?	?	.	25.5%[12.7 µM]
CCSc1oc(-c2ccco2)nc1S(=O)(=O)c1ccc(F)cc1	5.6%	3.2%	14.2%	-14.7%	-25.8%	3.98µM*
CC(OC(=O)c1cc[n+]([O-])cc1)C(=O)Nc1ccc(Cl)cn1 (stereo not given)	4.8%	13.3%	36.0%	-7.2%	6.2%	?
Cc1ccc(C(=O)COC(=O)CNC(=O)c2ccccc2)s1	1.4%	5.6%	23.7%	-15.5%	.	-6.1%[12.7 µM]
SMILES	TDP1 inh	BAZ2B block	HP1b chromo inh	JMJD2A Tudor	Sfp PPTase inh	G9a block
CC1=C(C(=O)N2CCN(c3cccc(C)c3C)CC2)C2(CCCCC2)OC1=O	2.3%	79.4µM*	21.4%	-20.2%	.	4.6%[59 µM]
CCc1ccc(C(=O)c2cn(CC(=O)Nc3ccc4c(c3)OCO4)c3ccc(Cl)cc3c2=O)cc1	3.8%	-26.9%	14.6%	-12.9%	.	-2.6%[59 µM]
CCN(CC)c1ccc(NS(=O)(=O)c2ccc(-c3cnc(C4CC4)o3)cc2)c(C)c1	8.8%	14.1µM*	?	17.8µM*	.	?
O=C(/C=C\c1ccco1)Nc1cc([N+](=O)[O-])ccc1F	0.6%	5.7%	22.0%	-16.4%	-6.2%	-13.6%[59 µM]
COc1ccc(-c2ccc(CCC(=O)O)n2Cc2ccco2)cc1	2.6%	?	-4.0%	-29.6%	?	.
COc1ccccc1NC(=O)C1CCC(CNS(=O)(=O)c2ccc3c(c2)CC(C)N3C(C)=O)CC1 (stereo not given)	-7.7%	-16.0%	27.8%	8.8%	.	-5.0%[59 µM]
CCC(=O)OCCNc1cc(Sc2nccn2C)c2nonc2c1[N+](=O)[O-]	1.4%	6.0%	-3.0%	-11.8%	?	?
CCOc1ccc(C(CC(=O)Nc2ccc(C(=O)OC)cc2)N2Cc3ccccc3C2=O)cc1OC (stereo not given)	2.8%	-1.9%	24.0%	15.9%	.	0.2%[59 µM]
Cc1nn(S(=O)(=O)c2ccc(Br)cc2)c(C)c1S(=O)(=O)N1CCOCC1	0.1%	?	37.8%	-10.3%	15.3%	39.8µM*
CN(C)c1ccc(NC2=C(Cl)C(=O)c3ccccc3C2=O)cc1	13.5%	2.51µM*	5.01µM*	6.31µM*	?	2.24µM*
CC(C)(C)C(=O)Nc1cc(NC(=O)C(C)(C)C)cc(C(=O)Nc2c[nH]c(=O)[nH]c2=O)c1	.	.	8.8%	-11.4%	.	.
CC(C)CCSc1cc(NCCO)c([N+](=O)[O-])c2nonc12	5.9%	-33.4%	21.7%	-30.8%	-13.4%	50.1µM*
O=C(CCCN1C(=O)/C(=C\c2cccs2)SC1=S)NNC(=O)c1ccncc1	2.6%	?	22.9%	50.1µM*	19.0%	-5.0%
O=C(COC(=O)CC1CC2CCC1C2)NCc1ccccc1 (stereo not given)	0.4%	.	30.4%	6.2%	.	.
O=C(NN=C1CCCC1)c1ccccc1[N+](=O)[O-]	39.8µM*	-1.1%	48.4%	-5.5%	-3.2%	.
CN1/C(=C\C(=O)COC(=O)c2ccc([N+](=O)[O-])o2)C(C)(C)c2ccccc21	8.9%	?	18.4%	-29.3%	10.1%	20µM*
CCc1ccccc1NC(=O)C(=O)NCCc1sc(-c2cccc(C)c2)nc1C	6.6%	2.1%	18.8%[57 µM]	-11.6%	.	7.0%[59 µM]

Bioassay records (PubChem)
